The text below walks through data of ChEMBL document CHEMBL1961873, “Compounds: GSK PKIS; Assays: Nanosyn kinase panel” (2012).

In assay [1] the target is T1, Ephrin type-B receptor 2 (Homo sapiens) (UniProt P29323).
T1 sequence (whole entry): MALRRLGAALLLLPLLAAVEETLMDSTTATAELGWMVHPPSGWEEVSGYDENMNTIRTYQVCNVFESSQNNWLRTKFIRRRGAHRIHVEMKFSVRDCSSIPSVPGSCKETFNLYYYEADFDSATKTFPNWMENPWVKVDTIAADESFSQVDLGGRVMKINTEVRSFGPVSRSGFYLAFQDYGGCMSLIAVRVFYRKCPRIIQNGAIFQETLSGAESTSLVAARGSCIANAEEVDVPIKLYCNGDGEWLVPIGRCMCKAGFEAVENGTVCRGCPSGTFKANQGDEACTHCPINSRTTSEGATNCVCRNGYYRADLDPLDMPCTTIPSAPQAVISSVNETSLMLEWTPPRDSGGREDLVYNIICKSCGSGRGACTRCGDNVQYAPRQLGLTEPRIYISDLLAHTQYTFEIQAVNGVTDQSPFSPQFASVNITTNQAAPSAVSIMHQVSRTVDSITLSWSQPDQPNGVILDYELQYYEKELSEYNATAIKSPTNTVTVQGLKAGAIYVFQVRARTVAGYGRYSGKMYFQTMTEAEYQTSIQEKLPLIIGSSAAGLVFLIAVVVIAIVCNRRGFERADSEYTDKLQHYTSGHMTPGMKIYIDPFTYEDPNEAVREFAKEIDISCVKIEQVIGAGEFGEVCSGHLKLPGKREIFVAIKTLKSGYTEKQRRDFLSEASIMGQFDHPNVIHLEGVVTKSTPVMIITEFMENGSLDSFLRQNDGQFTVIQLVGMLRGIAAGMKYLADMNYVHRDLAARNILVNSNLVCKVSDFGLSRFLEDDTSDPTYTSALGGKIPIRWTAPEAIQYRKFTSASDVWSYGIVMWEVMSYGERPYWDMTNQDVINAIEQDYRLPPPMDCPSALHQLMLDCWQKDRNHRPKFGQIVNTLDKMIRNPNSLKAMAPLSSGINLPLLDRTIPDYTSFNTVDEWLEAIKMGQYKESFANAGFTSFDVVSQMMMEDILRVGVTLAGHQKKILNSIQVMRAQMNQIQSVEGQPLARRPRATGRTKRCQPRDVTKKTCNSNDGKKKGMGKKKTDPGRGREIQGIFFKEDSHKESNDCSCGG
Conditions: at 1 µM.

Assay [2] concerns the target T2, Ephrin type-B receptor 3 (Homo sapiens) (UniProt P54753).
T2 sequence (whole entry): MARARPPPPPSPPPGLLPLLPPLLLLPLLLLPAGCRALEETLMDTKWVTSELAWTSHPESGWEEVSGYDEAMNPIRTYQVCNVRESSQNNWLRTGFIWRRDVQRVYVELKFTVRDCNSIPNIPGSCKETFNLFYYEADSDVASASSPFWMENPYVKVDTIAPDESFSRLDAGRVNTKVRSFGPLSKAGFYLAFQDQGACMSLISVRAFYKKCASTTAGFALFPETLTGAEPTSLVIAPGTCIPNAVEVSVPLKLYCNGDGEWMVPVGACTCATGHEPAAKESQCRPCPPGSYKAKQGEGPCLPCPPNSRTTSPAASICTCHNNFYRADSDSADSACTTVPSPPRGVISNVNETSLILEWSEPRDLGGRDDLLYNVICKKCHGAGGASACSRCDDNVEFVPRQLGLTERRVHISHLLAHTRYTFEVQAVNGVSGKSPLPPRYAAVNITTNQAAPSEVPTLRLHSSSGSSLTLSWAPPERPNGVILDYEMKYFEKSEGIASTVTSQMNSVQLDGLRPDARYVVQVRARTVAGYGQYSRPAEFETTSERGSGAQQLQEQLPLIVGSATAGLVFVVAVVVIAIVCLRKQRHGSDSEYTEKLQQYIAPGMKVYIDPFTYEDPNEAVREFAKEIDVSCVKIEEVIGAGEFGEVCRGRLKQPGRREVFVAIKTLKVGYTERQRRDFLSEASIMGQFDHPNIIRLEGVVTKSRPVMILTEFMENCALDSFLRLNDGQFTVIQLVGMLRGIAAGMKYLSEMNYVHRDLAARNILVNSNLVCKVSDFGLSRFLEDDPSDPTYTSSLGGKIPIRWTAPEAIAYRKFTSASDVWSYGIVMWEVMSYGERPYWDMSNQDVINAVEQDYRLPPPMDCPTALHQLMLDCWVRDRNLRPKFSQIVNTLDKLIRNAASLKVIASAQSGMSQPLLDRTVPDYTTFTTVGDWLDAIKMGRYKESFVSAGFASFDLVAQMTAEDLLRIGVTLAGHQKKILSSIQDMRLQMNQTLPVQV
Conditions: at 0.1 µM.

The target of assay [3] is T2, Ephrin type-B receptor 3 (Homo sapiens). Conditions: at 1 µM.
Assay [4] has as its target T3, Ephrin type-B receptor 4 (Homo sapiens) (UniProt P54760).
T3 sequence (whole entry): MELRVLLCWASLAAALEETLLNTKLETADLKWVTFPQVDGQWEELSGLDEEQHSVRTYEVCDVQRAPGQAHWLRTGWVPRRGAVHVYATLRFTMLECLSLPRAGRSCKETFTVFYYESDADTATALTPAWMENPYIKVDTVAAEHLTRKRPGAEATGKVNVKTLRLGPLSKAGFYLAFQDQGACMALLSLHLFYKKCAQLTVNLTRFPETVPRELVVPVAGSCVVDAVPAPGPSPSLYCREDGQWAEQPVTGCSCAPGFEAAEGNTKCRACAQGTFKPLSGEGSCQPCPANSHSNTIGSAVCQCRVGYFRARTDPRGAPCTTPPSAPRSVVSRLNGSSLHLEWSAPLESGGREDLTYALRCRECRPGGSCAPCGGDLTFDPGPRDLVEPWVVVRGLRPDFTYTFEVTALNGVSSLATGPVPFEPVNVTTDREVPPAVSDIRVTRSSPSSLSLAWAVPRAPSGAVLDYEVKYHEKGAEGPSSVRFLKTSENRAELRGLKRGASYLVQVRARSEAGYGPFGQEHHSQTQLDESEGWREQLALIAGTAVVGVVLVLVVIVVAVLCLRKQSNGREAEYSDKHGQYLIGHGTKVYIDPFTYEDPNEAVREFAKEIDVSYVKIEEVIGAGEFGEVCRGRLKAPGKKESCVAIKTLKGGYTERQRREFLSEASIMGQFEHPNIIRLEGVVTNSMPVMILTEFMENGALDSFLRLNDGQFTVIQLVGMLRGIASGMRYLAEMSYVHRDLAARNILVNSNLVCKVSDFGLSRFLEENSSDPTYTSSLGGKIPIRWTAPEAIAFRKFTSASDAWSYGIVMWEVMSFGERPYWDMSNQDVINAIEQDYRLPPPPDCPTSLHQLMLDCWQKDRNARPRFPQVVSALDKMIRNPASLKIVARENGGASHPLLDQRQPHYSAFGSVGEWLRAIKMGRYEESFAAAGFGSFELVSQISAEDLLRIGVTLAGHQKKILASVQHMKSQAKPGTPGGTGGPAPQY
Conditions: at 0.1 µM.

Assay [5] addresses T3, Ephrin type-B receptor 4 (Homo sapiens). Conditions: at 1 µM.
In assay [6] the target is Receptor tyrosine-protein kinase erbB-2 (Homo sapiens) (UniProt P04626). Conditions: at 0.1 µM.
Chain of Receptor tyrosine-protein kinase erbB-2 (Homo sapiens) (P04626 whole entry): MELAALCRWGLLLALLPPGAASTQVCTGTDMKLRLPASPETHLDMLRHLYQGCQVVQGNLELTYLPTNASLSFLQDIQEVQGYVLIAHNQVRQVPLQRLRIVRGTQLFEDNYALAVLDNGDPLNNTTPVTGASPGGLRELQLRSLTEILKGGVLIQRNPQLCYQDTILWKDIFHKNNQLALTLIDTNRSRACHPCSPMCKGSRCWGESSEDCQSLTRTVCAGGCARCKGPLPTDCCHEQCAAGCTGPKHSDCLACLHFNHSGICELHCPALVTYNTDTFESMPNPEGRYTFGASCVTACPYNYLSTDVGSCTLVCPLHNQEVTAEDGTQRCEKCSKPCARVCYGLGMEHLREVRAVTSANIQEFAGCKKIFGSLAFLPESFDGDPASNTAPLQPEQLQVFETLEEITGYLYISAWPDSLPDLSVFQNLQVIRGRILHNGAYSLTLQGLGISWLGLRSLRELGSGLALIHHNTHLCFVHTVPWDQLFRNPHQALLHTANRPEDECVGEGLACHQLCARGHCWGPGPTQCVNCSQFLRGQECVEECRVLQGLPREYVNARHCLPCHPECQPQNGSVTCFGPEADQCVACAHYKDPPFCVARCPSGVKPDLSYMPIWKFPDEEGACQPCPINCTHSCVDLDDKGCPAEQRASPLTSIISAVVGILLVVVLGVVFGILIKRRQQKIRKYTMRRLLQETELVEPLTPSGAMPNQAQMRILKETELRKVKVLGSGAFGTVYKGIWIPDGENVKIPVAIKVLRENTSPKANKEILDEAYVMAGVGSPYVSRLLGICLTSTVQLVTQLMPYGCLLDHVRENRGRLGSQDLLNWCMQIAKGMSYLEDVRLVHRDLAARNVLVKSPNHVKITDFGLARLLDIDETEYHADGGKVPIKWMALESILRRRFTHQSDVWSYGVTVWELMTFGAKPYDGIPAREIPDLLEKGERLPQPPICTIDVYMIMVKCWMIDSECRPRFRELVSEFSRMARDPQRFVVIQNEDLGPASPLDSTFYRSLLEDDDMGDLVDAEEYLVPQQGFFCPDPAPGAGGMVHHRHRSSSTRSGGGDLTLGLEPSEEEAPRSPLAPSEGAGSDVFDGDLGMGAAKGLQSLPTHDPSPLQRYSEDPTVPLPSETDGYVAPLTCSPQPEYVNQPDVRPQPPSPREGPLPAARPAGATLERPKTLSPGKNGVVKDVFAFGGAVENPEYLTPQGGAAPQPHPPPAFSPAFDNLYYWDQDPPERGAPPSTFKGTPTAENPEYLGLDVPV
Assay [7] shares this target. Conditions: at 1 µM.
Assay [8] addresses Receptor tyrosine-protein kinase erbB-4 (Homo sapiens) (UniProt Q15303). Conditions: at 0.1 µM.
Assay [9] has the same target. Conditions: at 1 µM.
The target in assay [10] is Tyrosine-protein kinase Fer (Homo sapiens) (UniProt P16591). Conditions: at 0.1 µM.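 Also: reported figures are averaged percent inhibition of FER.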
Chain of Tyrosine-protein kinase Fer (Homo sapiens) (P16591 whole entry, looked up): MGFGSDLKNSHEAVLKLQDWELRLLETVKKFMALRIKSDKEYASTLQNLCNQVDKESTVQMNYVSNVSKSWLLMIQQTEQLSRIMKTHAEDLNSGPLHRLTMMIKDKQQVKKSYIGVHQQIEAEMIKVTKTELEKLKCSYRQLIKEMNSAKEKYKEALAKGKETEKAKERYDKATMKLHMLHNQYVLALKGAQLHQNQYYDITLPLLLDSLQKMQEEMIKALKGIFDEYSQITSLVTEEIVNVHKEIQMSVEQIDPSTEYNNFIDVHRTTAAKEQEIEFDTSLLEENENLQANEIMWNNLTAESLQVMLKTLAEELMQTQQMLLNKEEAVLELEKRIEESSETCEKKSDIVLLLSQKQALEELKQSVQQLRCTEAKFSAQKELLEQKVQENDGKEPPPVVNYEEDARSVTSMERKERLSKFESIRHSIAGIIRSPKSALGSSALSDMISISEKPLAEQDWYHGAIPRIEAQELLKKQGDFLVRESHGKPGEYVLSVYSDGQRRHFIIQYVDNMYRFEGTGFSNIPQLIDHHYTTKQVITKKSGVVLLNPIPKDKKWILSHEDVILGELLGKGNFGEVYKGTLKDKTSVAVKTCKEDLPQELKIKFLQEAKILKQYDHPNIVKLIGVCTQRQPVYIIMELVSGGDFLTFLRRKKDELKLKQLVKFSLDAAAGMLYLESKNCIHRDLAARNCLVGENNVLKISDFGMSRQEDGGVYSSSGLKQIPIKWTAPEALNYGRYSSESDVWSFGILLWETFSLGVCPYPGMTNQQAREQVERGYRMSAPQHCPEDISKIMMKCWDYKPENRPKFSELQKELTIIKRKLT

Molecules are shown by their SMILES.

Chain of Receptor tyrosine-protein kinase erbB-4 (Homo sapiens) (Q15303 whole entry): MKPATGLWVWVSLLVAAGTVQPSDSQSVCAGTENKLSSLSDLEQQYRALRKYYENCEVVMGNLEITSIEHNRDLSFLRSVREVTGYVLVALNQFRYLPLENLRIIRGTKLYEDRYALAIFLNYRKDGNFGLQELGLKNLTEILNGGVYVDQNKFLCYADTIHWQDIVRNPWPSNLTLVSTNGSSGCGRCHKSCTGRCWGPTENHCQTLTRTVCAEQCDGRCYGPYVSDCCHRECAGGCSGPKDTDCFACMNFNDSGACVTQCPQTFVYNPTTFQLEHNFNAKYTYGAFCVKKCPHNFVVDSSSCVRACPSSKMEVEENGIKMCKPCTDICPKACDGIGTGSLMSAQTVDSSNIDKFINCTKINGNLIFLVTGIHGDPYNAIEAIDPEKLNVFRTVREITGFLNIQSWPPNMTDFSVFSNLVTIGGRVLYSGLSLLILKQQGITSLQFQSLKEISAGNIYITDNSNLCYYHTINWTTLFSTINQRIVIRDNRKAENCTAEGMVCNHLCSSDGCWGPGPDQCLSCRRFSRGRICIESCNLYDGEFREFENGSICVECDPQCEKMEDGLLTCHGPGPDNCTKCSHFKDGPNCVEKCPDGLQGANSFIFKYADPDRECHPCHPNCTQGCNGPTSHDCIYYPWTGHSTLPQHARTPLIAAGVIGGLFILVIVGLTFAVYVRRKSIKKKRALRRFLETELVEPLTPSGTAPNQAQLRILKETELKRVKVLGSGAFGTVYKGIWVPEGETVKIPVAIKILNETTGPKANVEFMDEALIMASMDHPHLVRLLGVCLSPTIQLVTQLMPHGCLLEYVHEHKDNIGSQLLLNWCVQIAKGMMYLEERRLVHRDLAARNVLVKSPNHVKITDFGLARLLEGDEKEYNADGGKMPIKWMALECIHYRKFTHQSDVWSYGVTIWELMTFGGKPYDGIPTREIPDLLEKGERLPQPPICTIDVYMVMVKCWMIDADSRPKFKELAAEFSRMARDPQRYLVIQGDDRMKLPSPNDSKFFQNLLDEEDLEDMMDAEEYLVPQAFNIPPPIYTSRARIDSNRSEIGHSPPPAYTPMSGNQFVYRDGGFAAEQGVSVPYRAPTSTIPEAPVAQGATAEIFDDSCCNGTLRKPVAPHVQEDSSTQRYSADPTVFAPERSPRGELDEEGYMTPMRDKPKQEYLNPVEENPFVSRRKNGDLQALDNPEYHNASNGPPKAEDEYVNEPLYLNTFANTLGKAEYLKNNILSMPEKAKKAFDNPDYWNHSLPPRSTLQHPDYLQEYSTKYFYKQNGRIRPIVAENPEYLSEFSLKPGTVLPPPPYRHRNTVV

Consider `Nc1ccc(C#Cc2cncnc2Nc2ccc(OCc3cccc(F)c3)c(Cl)c2)cc1`, for which the inhibition in [1] was 6.65%; in assay [2] it was 3.43%; in [3], 3.54%; in assay [4], 0.47%; in assay [5] it was 2.45%; in assay [6] it was 5.63%. Moreover, the inhibition in [7] worked out at 10.1%; in assay [8], 12.9%; in assay [9] it was 54.4%; in assay [10], 2.93%.

For the molecule `Cc1ccc2c(-c3ccnc(Nc4cccc(C(F)(F)F)c4)n3)c(-c3ccccc3)nn2n1`, the inhibition amounted to 51.7% in assay [1]; 3.61% in assay [2]; 9.16% in assay [3]; 7.62% in assay [4]; 46.4% in [5]; 5.37% in assay [6]. For the same molecule, the inhibition in [7] was 37.7%; in assay [8], 40.4%; in [9], 79%; in assay [10], -8.28%.

`FC(F)(F)c1ccc(-c2nn3ncccc3c2-c2ccnc(Nc3ccc4c(c3)OCCO4)n2)cc1`: the inhibition in assay [1] was 36.7%; in assay [2], -5.93%; in assay [3], -4.69%; in [4], 0.48%; in [5] it was 10.2%; in assay [6], 3.02%. Further, the inhibition in assay [7] was determined as 12.5%; in [8], 6.46%; in assay [9] it was 43.5%; in [10], 7.67%.

Regarding `NS(=O)(=O)c1ccc(N/N=C2\C(=O)Nc3ccc(Cl)cc32)cc1`, the inhibition in assay [1] was 6.46%; in assay [2] it was 3.51%; in assay [3], 2.43%; in [4], 1.05%; in [5] it was 2.86%; in assay [6] it was 2.29%. Moreover, the inhibition is 4.3% in [7], 4.78% in assay [8] and 2.95% in assay [10].

Consider `Cc1ccc(C(=O)NC2CC2)cc1-c1ccc2[nH]ncc2c1`, for which the inhibition was -4.6% in [1]; -8.95% in assay [2]; -5.96% in [3]; -2.42% in assay [4]; -0.31% in assay [5]; -5.76% in [6]. Also, the inhibition in [7] is -4.83%; in [10], -2.95%.

Take `NS(=O)(=O)c1cccc(Nc2cc(-c3ccc(F)cc3)n[nH]2)c1`: the inhibition in assay [1] stood at 10.6%; in [2] it was 3.94%; in assay [3], 2.26%; in [4], 0.66%; in assay [5], 3.57%; in assay [6], 1.6%. Moreover, the inhibition in assay [7] was found to be 6.2%; in assay [8], 5.56%; in assay [9], 11.3%; in assay [10], 5.3%.

In the case of `ON=C1CCc2cc(-c3nc(C4CCNCC4)[nH]c3-c3ccncc3)ccc21`, the inhibition is -8.09% in assay [1]; 2.51% in [2]; -3.73% in assay [3]; -0.77% in [4]; 1.02% in assay [5]; -0.06% in assay [6]. Moreover, the inhibition was -5.12% in assay [7], 5.23% in [8], 10.6% in [9] and -0.49% in [10].

On to `CS(=O)(=O)Nc1cccc(-c2ccc3c(NC(=O)C4CC4)n[nH]c3c2)c1`, for which the inhibition is 4.48% in [2]; -3.94% in [3]; 0.62% in assay [4]; 0.5% in assay [5]; 0.54% in assay [6]; -4.31% in [7]. In addition, the values for the inhibition in assay [8], in assay [9] and in [10] were 6.04%, 8.34% and -0.81%, respectively.

In the case of `COc1ccc2ncnc(Nc3ccc(OCc4ccccc4)cc3)c2c1`, the inhibition was found to be 6.18% in [1]; 4.29% in [2]; 1.66% in assay [3]; 2.58% in [4]; 0.41% in assay [5]; 1.73% in [6]. Besides, the inhibition in assay [7] is 30.9%; in [8], 56.2%; in [9], 85.1%; in assay [10], -1.28%.

Broadly, the inhibition is the change of the read-out against control, counted positive when it falls.
